These results are taken from PubChem BioAssay (NCI).

Values joined by “and” are separate entries in the source; they are usually repeats but may differ in a detail not shown here. Equal entries are not always repeated. About 83,000 compounds went through this panel and 20% of them were active in at least one assay; those are over-represented in the sample as a whole.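 Single-concentration screen, 48 h exposure, 96-well plates. Endpoint: percent growth. Below 10 = active.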 Active and inactive are the calls of the source.

The test system of one assay is K-562 leukemia. Nature of the assay: NCI-60 one-dose screen, 48 h (100 = growth as untreated, 0 = no growth, -100 = all killed). The settings on record: 10 µM unless noted.
Regarding `COc1ccc(NC2=C(I)C(=O)C(C)=C(C)C2=O)cc1`, the growth was 1.44% (active).
For the molecule `CC(=O)Nc1cccc(-n2c(COc3ccc(Br)cc3)nc3ccccc32)c1`, the growth was 91.4% (inactive) and 106% (inactive).
`CCCSc1nnc(-c2sc3nc4ccccc4n3c2C)o1`: the growth was 97.4% (inactive).
For the molecule `COc1cc(/C=N/NC(=O)c2ccc(OCc3nc4ccc(C)cc4[nH]3)cc2)cc(OC)c1OC`, the growth was 17.7% (inactive).
In the case of `COc1cc(CNC(=O)C[C@H](C)CCC=C(C)C)ccc1OCc1cn(-c2ccccc2Cl)nn1`, the growth is 44.6% (inactive).
In the case of `Cc1ccc(C(=O)Nc2cc(-n3ccnc3)cc(C(F)(F)F)c2)cc1-n1cc(-c2cnc3cccnn23)nn1`, the growth is 9.87% (active).
Take `O=C(Nc1ccc(Cl)c(C(F)(F)F)c1)N1CCN(c2cc(-c3cn(-c4ccccc4)nc3-c3cccc(O)c3)ccn2)CC1`: the growth is 14.8% (inactive).
As for `FC(F)(F)CN1CCN(CCn2c(C(F)(F)F)cc3c(Cl)ncnc32)CC1`, the growth is -20.3% (active).
Still for that read-out and setting: the figure for `COc1cccc(C(N)=Nc2ccc(OCCCCCCCCn3cncn3)cc2)c1` is 15.8% (inactive); for `Nc1nnc(-c2cncc(Br)c2)c(-c2c[nH]c3ccc(Br)cc23)n1` it is 19.1% (inactive).
For the molecule `Nc1cc(-c2c[nH]c3ccc(Cl)cc23)nc2cc(-c3c[nH]c4ccccc34)nn12`, the growth is 6.27% (active).
On the same count and under the same terms, to `CN(C)CCOc1ccc(C(=O)C2[C@H](c3ccc(Cl)cc3)[C@@H](c3ccccc3)NC23C(=O)Nc2ccc(Cl)cc23)cc1` (stereo partly specified) belongs -76.1% (active); to `O=C(NNC(=S)NC(=O)c1ccccc1)c1ccc(OCc2nc3ccc(Cl)cc3[nH]2)cc1`, 4.64% (active); to `O=C(c1ccc(Cl)cc1)C1[C@H](c2ccccc2Cl)[C@@H](c2ccccc2)NC12C(=O)Nc1ccc(Br)cc12` (stereo partly specified), -43.2% (active).
As to `COc1ccc(CCC2NCCc3c(Br)c4c(c(OC)c32)OCO4)cc1` (stereo unspecified), the growth is 6.12% (active).
As for `O=C(Nc1ccc(Br)cc1)Nc1ccc(-c2ccc3c(c2)NC(=O)/C3=C\c2ccc[nH]2)cc1`, the growth was 18.6% (inactive).
Regarding `O=C(Nc1ccc(S(=O)(=O)N2CCCCC2)cc1)C(Cl)Cl`, the growth is 111% (inactive).
With `O=C(N/N=C/c1ccc(Br)o1)c1[nH]c2ccc(Br)cc2c1-c1ccccc1`, the growth was 7.92% (active).
Same read-out and setting: to `COc1cc(/C=C/C(=O)c2ccc(S(=O)(=O)NCCNc3nc(N(C)C)nc(N4CCOCC4)n3)cc2)cc(OC)c1OC` belongs -67.8% (active); to `CCCCNC(=S)Nc1ccc(OCc2nc3ccc(Cl)cc3[nH]2)cc1`, 11.1% (inactive).
On the same count and under the same terms, the figure for `COc1ccc(-c2cc(C(=O)N=Nc3c(O)[nH]c4ccc(Cl)cc34)c3ccccc3n2)cc1OC` is 109% (inactive); for `NS(=O)(=O)c1cccc(Nc2nc(SCC(=O)c3ccc(F)cc3)nc3ccccc23)c1` it is 8.34% (active); for `COc1ccc2[nH]c(O)c(N=Nc3nc(-c4ccccc4)cs3)c2c1` it is 28.9% (inactive).
On to `COc1ccc(OC)c(Cn2cc(C#N)c(N)c2C(=O)c2ccc(Br)cc2)c1`, for which the growth was 15.2% (inactive).
Turning to `CC1=C(C)C(=O)C(N2CCSCC2)=CC1=O`, the growth is 107% (inactive).
In the case of `N#Cc1c(-c2ccc(F)cc2)nc(SCc2ccc(F)cc2)nc1N1CCNCC1`, the growth is 0.722% (active).
In the case of `COc1ccc2[nH]cc(-c3cc4nc(-c5cn(C)c6ncccc56)cc(N)n4n3)c2c1`, the growth was -31.7% (active).
Take `O=C1Nc2ccccc2/C1=C\c1ccc(OCC(=O)c2ccc(Br)cc2)cc1`: the growth was 27.8% (inactive).
For `Nc1nn2c(-c3cc4ccccc4oc3=O)ccnc2c1N=Nc1ccccc1`, the growth was 67.2% (inactive).
Consider `O=c1c(-c2nc(-c3ccccc3)c(-c3ccccc3)[nH]2)coc2ccc(F)cc12`, for which the growth was 32.5% (inactive).
On to `Cc1ccccc1Nc1nnc(-c2c[nH]c3ccccc23)o1`, for which the growth is 7.28% (active).
For the molecule `O=CNc1cccc(-n2cnc3cc(-c4ccc(O)cc4)ccc32)c1`, the growth was 12.2% (inactive).
For `CC1(C)CC(=O)C2=C(C1)OC(N)=C(c1nc3ccccc3[nH]1)C2c1ccc(Cl)cc1` (stereo unspecified), the growth is 61.5% (inactive) and 104% (inactive).
On to `CN1C(=O)/C(=C\C(=O)c2cc3ccccc3oc2=O)c2ccccc21`, for which the growth was 25.6% (inactive).
Same read-out and setting: to `Cc1cc(N=C(N)c2ccccc2)ccc1OCCCCCCCCn1ccnc1` belongs 12.4% (inactive); to `Cc1ccc(C2CC(c3ccc(NC(=S)Nc4ccccc4)cc3)=NN2c2ccc(S(N)(=O)=O)cc2)cc1` (stereo unspecified), 22.7% (inactive); to `COc1cc(CNC(=O)[C@]23CCC(C)(C)CC2C2=CCC4[C@@]5(C)CCC(OC(C)=O)C(C)(C)C5CC[C@@]4(C)[C@]2(C)CC3)ccc1OCc1cn(-c2ccc(Cl)cc2Cl)nn1` (stereo partly specified), 85.5% (inactive).
As to `Nc1ccc(-c2ccc3ncnc(N4CCc5cc(F)c(Cl)cc54)c3c2)cn1`, the growth was 12.9% (inactive).

The next assay concerns MALME-3M melanoma. The assay is described as above. The following applies: 10 µM unless noted.
Regarding `COc1ccc(NC2=C(I)C(=O)C(C)=C(C)C2=O)cc1`, the growth was 77.7% (inactive).
Regarding `CC(=O)Nc1cccc(-n2c(COc3ccc(Br)cc3)nc3ccccc32)c1`, the growth is 96.3% (inactive) and 98.8% (inactive).
Take `CCCSc1nnc(-c2sc3nc4ccccc4n3c2C)o1`: the growth is 116% (inactive).
For the molecule `COc1cc(/C=N/NC(=O)c2ccc(OCc3nc4ccc(C)cc4[nH]3)cc2)cc(OC)c1OC`, the growth was 4.8% (active).
Take `COc1cc(CNC(=O)C[C@H](C)CCC=C(C)C)ccc1OCc1cn(-c2ccccc2Cl)nn1`: the growth is 68.2% (inactive).
As to `Cc1ccc(C(=O)Nc2cc(-n3ccnc3)cc(C(F)(F)F)c2)cc1-n1cc(-c2cnc3cccnn23)nn1`, the growth was -7.64% (active).
In the case of `O=C(Nc1ccc(Cl)c(C(F)(F)F)c1)N1CCN(c2cc(-c3cn(-c4ccccc4)nc3-c3cccc(O)c3)ccn2)CC1`, the growth is -31.4% (active).
On to `FC(F)(F)CN1CCN(CCn2c(C(F)(F)F)cc3c(Cl)ncnc32)CC1`, for which the growth was 77.3% (inactive).
As to `COc1cccc(C(N)=Nc2ccc(OCCCCCCCCn3cncn3)cc2)c1`, the growth is 37.4% (inactive).
Consider `Nc1nnc(-c2cncc(Br)c2)c(-c2c[nH]c3ccc(Br)cc23)n1`, for which the growth was 74.1% (inactive).
On to `Nc1cc(-c2c[nH]c3ccc(Cl)cc23)nc2cc(-c3c[nH]c4ccccc34)nn12`, for which the growth was -68.2% (active).
For the molecule `CN(C)CCOc1ccc(C(=O)C2[C@H](c3ccc(Cl)cc3)[C@@H](c3ccccc3)NC23C(=O)Nc2ccc(Cl)cc23)cc1` (stereo partly specified), the growth is -87.8% (active).
Still for that read-out and setting: the figure for `O=C(NNC(=S)NC(=O)c1ccccc1)c1ccc(OCc2nc3ccc(Cl)cc3[nH]2)cc1` is -75.4% (active); for `O=C(c1ccc(Cl)cc1)C1[C@H](c2ccccc2Cl)[C@@H](c2ccccc2)NC12C(=O)Nc1ccc(Br)cc12` (stereo partly specified) it is -64.2% (active); for `COc1ccc(CCC2NCCc3c(Br)c4c(c(OC)c32)OCO4)cc1` (stereo unspecified) it is 23.4% (inactive).
Consider `O=C(Nc1ccc(Br)cc1)Nc1ccc(-c2ccc3c(c2)NC(=O)/C3=C\c2ccc[nH]2)cc1`, for which the growth was 61.6% (inactive).
Same read-out and setting: to `O=C(Nc1ccc(S(=O)(=O)N2CCCCC2)cc1)C(Cl)Cl` belongs 99.3% (inactive); to `O=C(N/N=C/c1ccc(Br)o1)c1[nH]c2ccc(Br)cc2c1-c1ccccc1`, 0.448% (active); to `COc1cc(/C=C/C(=O)c2ccc(S(=O)(=O)NCCNc3nc(N(C)C)nc(N4CCOCC4)n3)cc2)cc(OC)c1OC`, 41.2% (inactive).
`CCCCNC(=S)Nc1ccc(OCc2nc3ccc(Cl)cc3[nH]2)cc1`: the growth is 41.2% (inactive).
In the case of `COc1ccc(-c2cc(C(=O)N=Nc3c(O)[nH]c4ccc(Cl)cc34)c3ccccc3n2)cc1OC`, the growth was 105% (inactive).
On the same count and under the same terms, the figure for `NS(=O)(=O)c1cccc(Nc2nc(SCC(=O)c3ccc(F)cc3)nc3ccccc23)c1` is 10.6% (inactive).
For the molecule `COc1ccc2[nH]c(O)c(N=Nc3nc(-c4ccccc4)cs3)c2c1`, the growth was 22.5% (inactive).
As to `COc1ccc(OC)c(Cn2cc(C#N)c(N)c2C(=O)c2ccc(Br)cc2)c1`, the growth is 42.6% (inactive).
The same measure, in the same setting: to `CC1=C(C)C(=O)C(N2CCSCC2)=CC1=O` belongs 91.3% (inactive); to `N#Cc1c(-c2ccc(F)cc2)nc(SCc2ccc(F)cc2)nc1N1CCNCC1`, -97.8% (active); to `COc1ccc2[nH]cc(-c3cc4nc(-c5cn(C)c6ncccc56)cc(N)n4n3)c2c1`, -60.6% (active).
The same measure, in the same setting: the figure for `O=C1Nc2ccccc2/C1=C\c1ccc(OCC(=O)c2ccc(Br)cc2)cc1` is 81% (inactive); for `Nc1nn2c(-c3cc4ccccc4oc3=O)ccnc2c1N=Nc1ccccc1` it is 81.9% (inactive); for `O=c1c(-c2nc(-c3ccccc3)c(-c3ccccc3)[nH]2)coc2ccc(F)cc12` it is 52% (inactive).
As to `Cc1ccccc1Nc1nnc(-c2c[nH]c3ccccc23)o1`, the growth was 33.5% (inactive).
With `O=CNc1cccc(-n2cnc3cc(-c4ccc(O)cc4)ccc32)c1`, the growth was 42.8% (inactive).
With `CC1(C)CC(=O)C2=C(C1)OC(N)=C(c1nc3ccccc3[nH]1)C2c1ccc(Cl)cc1` (stereo unspecified), the growth is 41.8% (inactive) and 97.3% (inactive).
As to `CN1C(=O)/C(=C\C(=O)c2cc3ccccc3oc2=O)c2ccccc21`, the growth was 43.2% (inactive).
For `Cc1cc(N=C(N)c2ccccc2)ccc1OCCCCCCCCn1ccnc1`, the growth was -77.2% (active).
Turning to `Cc1ccc(C2CC(c3ccc(NC(=S)Nc4ccccc4)cc3)=NN2c2ccc(S(N)(=O)=O)cc2)cc1` (stereo unspecified), the growth is -0.146% (active).
Turning to `COc1cc(CNC(=O)[C@]23CCC(C)(C)CC2C2=CCC4[C@@]5(C)CCC(OC(C)=O)C(C)(C)C5CC[C@@]4(C)[C@]2(C)CC3)ccc1OCc1cn(-c2ccc(Cl)cc2Cl)nn1` (stereo partly specified), the growth is 99% (inactive).
Still for that read-out and setting: the figure for `Nc1ccc(-c2ccc3ncnc(N4CCc5cc(F)c(Cl)cc54)c3c2)cn1` is 3.74% (active).
